# CF NFkB block – inhibitors of PAF-induced NF-kB signaling, primary screen, cell-based, GFP fluorescence, uHTS. KKLEB NF-kB-GFP reporter, GFP fluorescence overnight. inhibition, % at 5 µM. 0.86% of 360,000 active. AID 588850, 2011;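 active = at least 50% inhibition at 5 µM, scaled per plate between neutral and stimulator controls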;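 note: PAF is a Pseudomonas aeruginosa culture filtrate used as stimulus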
# ABHD5-PLIN5 inh – ABHD5-PLIN5 interaction inhibitors, primary screen, cell lysate, split luciferase complementation, luminescence; Perilipin-5 (Homo sapiens) + 1-acylglycerol-3-phosphate O-acyltransferase ABHD5 (Homo …; Split G. princeps luciferase complementation, 4 h; inhibition, % at 4 µM; 0.78% of 360,000 active; AID 602281, 2012;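 active = inhibition above the mean inhibition across every tested compound plus 3 SD, cut at about 22% in these data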
# Mdm2-MdmX inh – inhibitors of human Mdm2-MdmX association, primary screen, cell-based, luminescence, split luciferase, SaOS-2, uHTS | Protein Mdm4 (Homo sapiens) + E3 ubiquitin-protein ligase Mdm2 (Homo sapiens), … | SaOS-2 split-luciferase Mdm2/MdmX complementation | inhibition, % at 8 µM | 3% of 330,000 active;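 active = inhibition of at least 50% at 8 µM in the primary screen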
# Target sequence (O15151 whole entry, looked up): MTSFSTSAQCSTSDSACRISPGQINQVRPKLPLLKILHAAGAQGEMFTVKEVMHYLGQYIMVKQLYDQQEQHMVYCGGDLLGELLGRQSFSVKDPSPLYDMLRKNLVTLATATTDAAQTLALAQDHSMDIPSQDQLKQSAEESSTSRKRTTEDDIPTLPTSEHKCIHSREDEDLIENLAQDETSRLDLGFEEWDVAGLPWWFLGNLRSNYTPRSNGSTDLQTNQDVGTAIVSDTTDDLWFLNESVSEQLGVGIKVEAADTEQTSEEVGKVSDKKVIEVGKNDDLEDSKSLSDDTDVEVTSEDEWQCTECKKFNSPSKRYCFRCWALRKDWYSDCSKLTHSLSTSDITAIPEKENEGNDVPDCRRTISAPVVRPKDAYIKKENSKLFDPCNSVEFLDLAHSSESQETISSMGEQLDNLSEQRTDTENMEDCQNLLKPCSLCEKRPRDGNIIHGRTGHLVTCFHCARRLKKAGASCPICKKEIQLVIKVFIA
# Target sequence (Q00987 whole entry, looked up): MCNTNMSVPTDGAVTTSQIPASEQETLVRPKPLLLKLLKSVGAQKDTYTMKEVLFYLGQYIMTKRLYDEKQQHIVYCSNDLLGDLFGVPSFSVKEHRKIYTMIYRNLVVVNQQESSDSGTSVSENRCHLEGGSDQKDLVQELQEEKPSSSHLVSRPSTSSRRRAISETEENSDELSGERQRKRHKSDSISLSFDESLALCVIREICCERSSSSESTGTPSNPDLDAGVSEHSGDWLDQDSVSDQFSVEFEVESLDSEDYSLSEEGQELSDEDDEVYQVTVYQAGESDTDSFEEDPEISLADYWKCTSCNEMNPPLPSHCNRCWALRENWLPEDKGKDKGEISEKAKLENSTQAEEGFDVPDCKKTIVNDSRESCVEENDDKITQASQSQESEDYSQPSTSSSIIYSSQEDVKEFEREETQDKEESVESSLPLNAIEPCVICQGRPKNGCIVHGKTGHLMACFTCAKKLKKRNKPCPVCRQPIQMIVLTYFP
# HIF-2a block – HIF-2a reporter inhibitors, primary screen, luminescence, 786-0 RCC cells; 786-0 RCC cells HIF-2a reporter, luciferase luminescence, overnight; 0.72% of 360,000 active; AID 624352, 2012; inhibition, % at 18.8 µM;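 active = inhibition of the luminescence signal of 40% or more relative to plate controls, in a single-dose primary screen at 18.75 µM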
# KKLEB tox – cytotoxicity in KKLEB CF airway cells, primary screen, cytotoxicity control for CF NF-kB inhibitor project, cell-based, uHTS, fluorescence assay plates | KKLEB CF airway cells viability, ATPlite luminescence, overnight; stronger effect = lower value; cells stimulated with P. aeruginosa culture filtrate | activity change (cytotoxicity), % at 5 µM | 0.36% of 360,000 active;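 active = corrected activity change at or below -50% at 5 µM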
# Peg3 promoter – Peg3 promoter-driven luciferase inhibitors, primary screen, cell-based, HeLa, luciferase luminescence; HeLa PEG-Prom luciferase reporter, overnight; inhibition, % at 20 µM; 1.7% of 360,000 active; AID 588405, 2011;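 active = inhibition of at least 50% at 20 µM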
# Mdm2-MdmX conf – Mdm2-MdmX complex disruptors, retested hits, confirmation, luminescence, single concentration; AID 489028, 2010; 55% of 10,000 active; inhibition, % at 8 µM; shares compounds with Mdm2-MdmX inh; Mdm2-MdmX binding, luminescent assay
# FLuc counter – full-length luciferase signal inhibition, confirmation, counter-screen for Mdm2/MdmX interaction inhibitor project, cell-based, single concentration, SaOS-2; shares compounds with Mdm2-MdmX inh; SaOS-2 full-length luciferase counterscreen, luminescence; inhibition, % at 8 µM; 77% of 6,200 active; AID 504607, 2011;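 active = mean inhibition at 8 µM reaching about 37%, which flags the compound as non-specific, limit read from the data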;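 note: p53-null SaOS-2 cells with luciferase driven by a doxycycline-inducible promoter; compound on cells about two nights before reading with doxycycline added after day one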
# CF NFkB inh conf – inhibitors of PAF-induced NF-kB signaling, retest, confirmation, cell-based, GFP fluorescence, single concentration; shares compounds with CF NFkB block; KKLEB CF airway cells, overnight; inhibition, % at 5 µM; AID 602472, 2012; 64% of 1,300 active;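 note: stimulus PAF is a Pseudomonas aeruginosa filtrate and not platelet activating factor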
# A number is an active result; - = inactive; . = not tested or not shown. This is a sample that favours compounds with a hit; in the whole collection about 4.6% have one here. Cut-off read from the data, not from the text of the source, unless noted: active = inhibition above about 40%; inactive = the rest.
SMILES,CF NFkB block,ABHD5-PLIN5 inh,Mdm2-MdmX inh,HIF-2a block,KKLEB tox,Peg3 promoter,Mdm2-MdmX conf,FLuc counter,CF NFkB inh conf
CCOc1ccc(NS(=O)(=O)c2ccc(C(=O)N(C)CC(=O)Nc3ccccc3Br)cc2)cc1,-,-,.,-,-,-,.,.,.
COc1ccc(S(=O)(=O)N2c3cc(C)ccc3OCC2C(C)(C)C)cc1 (stereo not drawn),50,-,56,-,-,-,61,63,59
CCCc1cc(=O)[nH]c(SCC(=O)Nc2cccc(S(=O)(=O)N3CCCCC3)c2)n1,-,-,-,-,-,-,.,.,.
Cc1noc(C)c1C(=O)N1CCC1(C)C(=O)NS(=O)(=O)Cc1cccc(Cl)c1 (stereo not drawn),-,-,.,-,-,-,.,.,.
O=C(Nc1cccc2[nH]ncc12)c1ccc(F)cc1,79,-,60,-,-,-,74,-,93
COC(=O)c1ccc(C(=O)OC)c(NC(=O)CN2CCN(c3ccccc3)CC2)c1,-,-,-,-,-,-,.,.,.
C/C(=N\NC(=O)c1ccccc1-n1cccc1)c1ccccn1,-,-,.,-,-,-,.,.,.
Cc1cnc(NC(=O)CCCc2nc3ccccc3s2)s1,84,-,90,-,-,98,59,54,89
COc1ccc2c(c1OC)C(=O)N1c3ccccc3C(=O)N(c3ccccc3)C21 (stereo not drawn),68.5,-,65.5,-,-,-,62.2,69.2,96.8
CN(C)/C=C1\Oc2ccc3ccccc3c2C1=O,-,-,-,-,-,-,.,.,.
CN(Cc1ccccc1Cl)C(=O)C1CCC(=O)N(C2CCCCCC2)C1 (stereo not drawn),-,-,-,-,-,-,.,.,.
O=C(Cc1ccc([N+](=O)[O-])cc1)Nc1cccc(C(F)(F)F)c1,-,-,-,-,-,-,.,.,.
C/C(=N\Nc1cc(N2CCOCC2)ncn1)c1cccc([N+](=O)[O-])c1,56,-,60,-,-,102,-,.,64
O=c1[nH]nc(Sc2ncnc3sccc23)n1CCc1ccccc1,54,-,85,-,-,-,43,-,45
Cc1cc(=O)[nH]c2cc(O)ccc12,-,-,-,-,-,-,.,.,.
COc1ccc(-n2nc(C(=O)NCC(=O)Nc3cc(OC)c(OC)c(OC)c3)c3ccccc3c2=O)cc1Cl,79,-,70,-,-,-,73,81,101
COc1ccc(S(=O)(=O)N2CCCCC2)cc1NC(=O)c1ccco1,-,-,-,-,-,-,.,.,.
COC1(OC)C=CC(=O)C=C1NC(=O)c1ccccc1OC(C)=O,66.1,23.1,82.1,-,-,50.3,66.5,-,68.8
CCCNC(=O)C1(C)CCCN(Cc2ccc3ccccc3c2)C1 (stereo not drawn),-,-,.,-,-,-,.,.,.
CCOC(=O)C1CCN(c2cc3c(cc2NC(=O)c2ccc(OC)c(OC)c2)n(C)c(=O)n3C)CC1,54.4,-,65.0,-,-,-,-,.,-
